Source: PubChem BioAssay
This is one part of a sample in which hits are shown more often than they occur.
NS1 inh: qHTS Assay for Inhibitors of Influenza NS1 Protein Function; Potency, µM (titrated, usually from 46.1 µM); actives 0.4% (n = 270,000); AID 2326, 2010; further: actives are rising curves; nearly all actives have a fitted effect of over 50% in size
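In this qHTS, NS1 from influenza A is expressed in budding yeast, where it slows growth. Cells are switched from glucose to 2% galactose medium (pH 6.0, -URA), treated with compound, and growth recovery is read at OD600.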
TbPYK inhibitor: qHTS of Trypanosoma Brucei Inhibitors. TbPYK enzyme, Kinase-Glo Plus ATP luminescence, 45 min. AID 624173, 2012. Potency, µM (highest dose often 76.8 µM), hits mostly inhibitors. actives 0.12% (n = 410,000); active means well fitted curve in the direction sought with a large enough effect; inconclusive means small, poorly fitted or top-dose-only effect, or another doubt; inactive means no such curve, though single readings can be large; an effect the other way counts as inactive or inconclusive; further: nearly all actives have a fitted effect of over 50% in size
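Luminescence from Kinase-Glo Plus, added after a 45-minute room-temperature reaction, served as the end-point read-out. The enzyme and substrate were preincubated with compound before ADP (130 uM final) initiated turnover. Concentration-effect curves came from normalized qHTS data.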
SARS PLP yeast: qHTS of Yeast-based Assay for SARS-CoV PLP | S. cerevisiae expressing SARS-CoV PLpro, growth rescue | Potency, µM (highest dose often 32.9 µM), actives largely listed as activators | actives 0.19% (n = 330,000) | AID 485353, 2010; further: nearly all actives have a fitted effect of over 55% in size
CHX counter: Cycloheximide Counterscreen for Small Molecule Inhibitors of Shiga Toxin | cell reporter, cycloheximide protein synthesis inhibition counterscreen | max response, % | actives 12% (n = 300,000); in the data active means max response mostly above about 13%, no sharp cut-off; inactive means mostly below about 14%; further: read at 38.3 µM for the half of the compounds with a filed dose
Shiga inhibitor: A qHTS for Small Molecule Inhibitors of Shiga Toxin. actives 9.2% (n = 290,000). inhibition, % at 38.7 µM. Vero cells, Shiga toxin protein synthesis inhibition reporter. AID 2315, 2010; in the data active means inhibition mostly above about 28%, no sharp cut-off; inactive means mostly below about 43%
LmPK inh: qHTS Assay for Inhibitors of Leishmania Mexicana Pyruvate Kinase (LmPK); Potency, µM (series often up to 57.5 µM), usual class: inhibitors; purified LmPK, Kinase-Glo ATP luminescence, 1 h; actives 0.37% (n = 290,000); Q27686; active means well fitted curve in the direction sought with a large enough effect; inconclusive means small, poorly fitted or top-dose-only effect, or another doubt; inactive means no such curve, though single readings can be large; an effect the other way counts as inactive or inconclusive
Target sequence (Q27686 whole entry, looked up): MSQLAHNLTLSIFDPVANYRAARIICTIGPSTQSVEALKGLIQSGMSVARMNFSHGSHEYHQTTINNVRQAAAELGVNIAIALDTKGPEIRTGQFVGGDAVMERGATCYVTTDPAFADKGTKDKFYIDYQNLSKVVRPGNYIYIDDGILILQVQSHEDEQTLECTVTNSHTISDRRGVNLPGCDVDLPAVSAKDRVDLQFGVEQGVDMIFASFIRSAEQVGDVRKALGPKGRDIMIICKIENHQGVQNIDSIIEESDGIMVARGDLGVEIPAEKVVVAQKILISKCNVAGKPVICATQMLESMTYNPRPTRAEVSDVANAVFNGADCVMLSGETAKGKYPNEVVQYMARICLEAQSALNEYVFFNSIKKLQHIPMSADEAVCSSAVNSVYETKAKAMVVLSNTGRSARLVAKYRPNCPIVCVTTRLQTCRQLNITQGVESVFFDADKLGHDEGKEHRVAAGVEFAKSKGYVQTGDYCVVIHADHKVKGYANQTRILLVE
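ATP generated from ADP (0.1 mM) and PEP (0.5 mM) by 0.1 nM LmPK over 1 h at room temperature (pH 7.2 imidazole buffer) was detected by coupled luciferase luminescence. Values were normalized to uninhibited and no-enzyme wells.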
Large screens that a line does not name were inactive; ! = not confirmed by another sample. Unless noted, the call rests on the fitted dose curve.

CCCCC(CC)C/C=C1\CC(C(=O)OCC)Oc2ccccc21 (stereo unspecified) (tested in a mixture with another compound)	none (no result: NS1 inh, TbPYK inhibitor, SARS PLP yeast, LmPK inh)
O=C(Oc1ccc[nH]c1=O)c1ccccc1	none (no result: NS1 inh, SARS PLP yeast, CHX counter, Shiga inhibitor, LmPK inh)
CC(=O)Oc1cccc(C)c1	CHX counter 75.3!, Shiga inhibitor 182.6! (no result: NS1 inh, SARS PLP yeast, LmPK inh)
CC(=O)NC(=S)NNC(=O)COc1ccc(Br)cc1	CHX counter 21.3 (no result: NS1 inh)
CN(C)c1nc(N)nc(CSc2nnnn2-c2ccc(Cl)cc2)n1	none (no result: NS1 inh, SARS PLP yeast, CHX counter, Shiga inhibitor, LmPK inh)
O=[N+]([O-])c1ccccc1/C=N\Nc1nccs1	none
O=C(CCN1C(=O)S/C(=C\C=C\c2ccccc2)C1=O)Nc1ccc(O)cc1	CHX counter 32, Shiga inhibitor 52
CS(=O)(=O)N1CCN(c2ccc(NC(=O)c3ccccc3)cc2)CC1	CHX counter 37.3, Shiga inhibitor 81.7 (no result: NS1 inh)
O=C(CCCc1ccccc1)NCCc1ccc(F)cc1	CHX counter 28.6, Shiga inhibitor 92.4
c1ccc(-c2nnsc2-c2nc3ccccc3[nH]2)cc1	CHX counter 23, Shiga inhibitor 43
O=C(COc1ccccc1Cl)Nc1ccc(N2CCCC2)cc1	CHX counter 25, Shiga inhibitor 53
O=C(Nc1ccc(N2CCCC2)cc1)C(c1ccccc1)c1ccccc1	none
CC(=O)Nc1cccc(C(=O)/C=C/c2ccco2)c1	CHX counter 43, Shiga inhibitor 49
COCCN1CN=C(Nc2nc3ccccc3o2)NC1	CHX counter 27
CN1CCN(C(=S)NC(=O)/C=C/c2cccc3ccccc23)CC1	none
COc1ccc(C2CC(c3cccs3)=NN2S(C)(=O)=O)cc1OC (stereo unspecified)	none
COC(=O)c1ccc(NC(=O)COc2ccc3c(c2)OCO3)cc1	CHX counter 20
Cc1cccc(C(=O)OCc2cc(=O)n3nc(C4CC4)sc3n2)c1	none (no result: NS1 inh, SARS PLP yeast, CHX counter, Shiga inhibitor, LmPK inh)
O=C(NC1CC1)c1ccc2c(Cl)c3c(nc2c1)CCCC3	CHX counter 23, Shiga inhibitor 68 (no result: NS1 inh)
COc1ccccc1NC(=S)Nc1ccc2cn[nH]c2c1	CHX counter 16, Shiga inhibitor 47 (no result: NS1 inh)
CCC1(C)Cc2nc3sc(C(=O)O)c(N)c3cc2CO1 (stereo unspecified)	NS1 inh inconclusive
CCNC(=O)C1CCCN(Cc2ccc(C)c3ccccc23)CC1 (stereo unspecified)	none (no result: NS1 inh, SARS PLP yeast, CHX counter, Shiga inhibitor, LmPK inh)
CC(C)Oc1cccc(C(=O)Nc2ccc(N3CCN(S(C)(=O)=O)CC3)cc2)c1	none
O=C1NC(=O)/C(=C\c2ccc(Cl)nc2)S1	CHX counter 34, Shiga inhibitor 68 (no result: NS1 inh)
COc1cc(NC(=O)CCc2c(C)nn(-c3ccc4nncn4n3)c2C)cc(OC)c1OC	none (no result: NS1 inh, SARS PLP yeast, CHX counter, Shiga inhibitor, LmPK inh)
CC(C)NC(=O)NC(=O)COC(=O)c1cc(S(=O)(=O)N2CCCCC2)ccc1N1CCOCC1	CHX counter 12, Shiga inhibitor 44
COC(=O)c1sc(NC(=O)Cc2cccs2)nc1C	CHX counter 33.4, Shiga inhibitor 70.2
O=[N+]([O-])c1ccccc1OCCCN1CCc2ccccc2C1	CHX counter 9.9
O=Cc1c(Cl)nc2ccccn12	none
Cc1ccc2nsnc2c1S(=O)(=O)Nc1cccc2cccnc12	none (no result: NS1 inh, TbPYK inhibitor, SARS PLP yeast, LmPK inh)
O=C(COc1ccccc1F)N1CCCc2ccccc21	CHX counter 22 (no result: Shiga inhibitor)
C/C(=N\NC(=O)c1c([N+](=O)[O-])c(C)nn1C)c1ccc(NC(=O)c2ccc(C)o2)cc1	CHX counter 25, Shiga inhibitor 51
Cc1ccc(NC(=O)C(C)N=C2NS(=O)(=O)c3ccccc32)cc1F (stereo unspecified)	CHX counter 29, Shiga inhibitor 63
